# Test results as given in ChEMBL document CHEMBL3988442, “University of Dundee, Small-Polar-MMV Screening Library” (2021).
# Target: T1, Arginase-2, mitochondrial (Homo sapiens) (UniProt P78540)
# T1 sequence (whole entry): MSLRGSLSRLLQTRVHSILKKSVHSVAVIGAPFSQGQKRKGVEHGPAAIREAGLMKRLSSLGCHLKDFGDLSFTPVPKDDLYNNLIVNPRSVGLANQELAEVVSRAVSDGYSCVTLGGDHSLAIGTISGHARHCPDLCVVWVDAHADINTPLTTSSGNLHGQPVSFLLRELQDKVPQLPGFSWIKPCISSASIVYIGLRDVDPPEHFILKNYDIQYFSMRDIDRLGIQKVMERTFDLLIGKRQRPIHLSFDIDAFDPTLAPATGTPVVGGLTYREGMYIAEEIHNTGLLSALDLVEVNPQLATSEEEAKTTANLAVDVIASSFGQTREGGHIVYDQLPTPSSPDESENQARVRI
# Test: in vitro enzyme assay to detect the production of urea directly proportional to the activity of Arginase II
# Assay type: functional
# Design: scale not given: in the data most compounds retested in dose-response had high values
# Details: 33.3 µM
row,SMILES,Percent Effect [%]
1,O=C(CN1CCCCC1Cn1cccn1)NC1CCN(C2CC2)CC1 (stereo not given),-4.29
2,COCC1CC2(CCN(C(=O)c3cc(C)oc3C)CC2)CN1C(C)C (stereo not given),-1.25
3,CCCN(CC(=O)NC)C(=O)c1ccc(-c2ccsc2)nc1C,36.2
4,COCCN1C[C@H]2CC[C@@]3(N=C(C)N(CC4CC4)C3=O)[C@H]2C1,-0.417
5,CCO[C@@H]1CC[C@H]2[C@H]1OCCN2C(=O)C1CCOCC1,3.33
6,O=C(c1cccnc1-n1cccn1)N1CCN(CC2CC2)CC1,-0.952

# Target: T2, Proteasome subunit beta (Trypanosoma cruzi) (UniProt O96673)
# T2 sequence (whole entry): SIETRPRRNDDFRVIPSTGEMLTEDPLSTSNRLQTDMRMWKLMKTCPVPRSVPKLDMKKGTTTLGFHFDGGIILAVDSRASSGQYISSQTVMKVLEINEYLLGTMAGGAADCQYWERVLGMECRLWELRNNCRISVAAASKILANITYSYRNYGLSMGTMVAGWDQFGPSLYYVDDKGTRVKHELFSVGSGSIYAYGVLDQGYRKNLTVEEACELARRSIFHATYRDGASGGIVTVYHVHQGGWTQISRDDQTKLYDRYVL
# Test: Trypanosoma cruzi proteasome chymotrypsin-like activity (TcProtChymo) assay.
# Assay type: functional
# Design: scale not given: in the data most compounds retested in dose-response had high values
# Details: 9.37 µM
row,SMILES,Percent Effect [%]
1,CC(C(=O)Nc1ccc(N2CCCC2)nc1)n1ccnc1 (stereo not given),8.65
2,O=C1N(Cc2ccccc2F)CCCC12CCN(C1CCSCC1)C2 (stereo not given),8.37
3,Cn1cc(CN2CC3(CCN(C(=O)c4ccoc4)C3)C2)cn1,10.2
4,CCOC(=O)NC(CNC(=O)CCc1ccccn1)CC(C)C (stereo not given),4.72
5,Cc1ccc(C2CSCCN2C(=O)C2=CCCC2)o1 (stereo not given),2.83
6,Cc1nc(Nc2nccs2)cc(C2CCCN2C2CCOCC2)n1 (stereo not given),8.89
7,COCc1cn([C@@H]2c3ccccc3C3(CCNCC3)[C@H]2O)nn1,3.16
8,N#Cc1ccc(F)c(CN2CCCC2Cn2cnc3ccccc32)c1 (stereo not given),6.46
9,O=C(CCCc1ncc(-c2ccccc2)o1)N1CCN(CCO)CC1,14.2
10,CCn1cnnc1CNC(=O)N(C)Cc1ccc2c(c1)OCCO2,14.6
11,COCCNC(=O)C(C)n1cc(Br)cn1 (stereo not given),13.1
12,CCn1nc(CC(C)C)cc1C(=O)N1C[C@H](O)[C@@H](N2CCCCC2)C1,12.6
13,O=C(CN1CCC(c2ccnn2CCO)CC1)NCc1cccs1,2.87
14,CCOc1ccc(CC(=O)N2CCN(c3nccn3C)CC2)cc1,18.6
